Sampled rows, rich in hits. Any-hit rate of the full collection: about 5.6%.
RORgamma inh: ROR gamma (mouse) transcription inhibition; P51450; hit rate 5.4% among 310,000; Potency, µM (top dose mostly 53.6 µM), without a hit: at the highest dose activity change, negative = inhibition, most hits filed as inhibitors; Drosophila S2 Gal4-RORgamma UAS-luciferase reporter, 20 h; AID 2551; further: potency means the concentration at half of the fitted maximal effect; nearly all actives have a fitted effect of over 60% in size
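Compounds are pin-transferred onto Drosophila Schneider cells expressing a copper-inducible Gal4–ROR gamma transactivation domain fusion. After 1 hr, copper sulfate is added to 700 uM final; luciferase is read 20 hr later.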
VP16 counter: Gal4-VP16 reporter inhibition counter-screen; hit rate 3.5% among 310,000; AID 2546; Drosophila S2 Gal4-VP16 UAS-luciferase, luminescence, 20 h; Potency, µM (titrated, usually from 53.6 µM), inactives show at the highest dose activity, negative = inhibition, actives largely listed as inhibitors;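 further: Gal4-VP16 expression switched on by copper sulfate through the metallothionein promoter; potency means the concentration at half of the fitted maximal effect; nearly all actives have a fitted effect of over 50% in size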
PKM2 act: PKM2 (human) enzyme activation | purified PKM2, Kinase-Glo ATP luminescence, activation; response scale: 0% is enzyme alone, no compound | Potency, µM (titrated, usually from 57.5 µM), without a hit: top-dose activation, usual class: activators | hit rate 0.34% among 260,000; further: potency means the concentration at half of the fitted maximal effect; nearly all actives have a fitted effect of over 55% in size
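Purified hPK-M2 (>95% pure) converted ADP (0.1 mM final) to ATP with 0.5 mM PEP in 50 mM imidazole pH7.2, KCl, MgCl2, Tween 20, BSA; 1 h at room temperature. ATP detected by Kinase-Glo luminescence.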
CtBP-E1A blk: CtBP/E1A binding inhibition | activity change, % (test concentration not listed) | AlphaScreen GST-E1A/His-CtBP binding, 1536-well; active compounds read low | hit rate 0.49% among 340,000; in the data active means activity change below about -65%; inconclusive means mostly about -30% to -63%
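GST-E1A and His-tagged CtBP (125 nM each as 5X stock) were preincubated with pin-transferred compound for 2 h at 37 °C in the dark, then glutathione donor and nickel acceptor beads were added for 1 h before AlphaScreen reading.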
Six1-Eya2 blk: blocks human Six1 binding to Eya2; Q15475+O00167; activity change, % (test concentration not listed); hit rate 0.56% among 360,000; AlphaScreen GST-Six1/His-Eya2 binding, biochemical; active compounds read low; in the data active means activity change below about -65%; inconclusive means mostly about -30% to -63%
Target sequence (O00167 whole entry, looked up): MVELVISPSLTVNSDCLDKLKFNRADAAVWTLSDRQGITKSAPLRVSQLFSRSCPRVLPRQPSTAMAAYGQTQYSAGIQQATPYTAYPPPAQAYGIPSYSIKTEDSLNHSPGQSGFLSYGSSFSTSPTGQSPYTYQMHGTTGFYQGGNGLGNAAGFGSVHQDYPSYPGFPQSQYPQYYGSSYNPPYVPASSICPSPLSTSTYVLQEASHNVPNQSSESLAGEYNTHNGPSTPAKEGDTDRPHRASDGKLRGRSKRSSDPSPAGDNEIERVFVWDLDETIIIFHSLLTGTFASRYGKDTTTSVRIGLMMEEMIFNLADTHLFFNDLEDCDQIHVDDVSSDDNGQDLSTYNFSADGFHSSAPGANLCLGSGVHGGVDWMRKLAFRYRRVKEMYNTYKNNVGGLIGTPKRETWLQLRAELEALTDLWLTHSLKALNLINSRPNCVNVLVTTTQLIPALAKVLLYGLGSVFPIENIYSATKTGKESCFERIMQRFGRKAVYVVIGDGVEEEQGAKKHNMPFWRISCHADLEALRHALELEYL
Target sequence (Q15475 whole entry, looked up): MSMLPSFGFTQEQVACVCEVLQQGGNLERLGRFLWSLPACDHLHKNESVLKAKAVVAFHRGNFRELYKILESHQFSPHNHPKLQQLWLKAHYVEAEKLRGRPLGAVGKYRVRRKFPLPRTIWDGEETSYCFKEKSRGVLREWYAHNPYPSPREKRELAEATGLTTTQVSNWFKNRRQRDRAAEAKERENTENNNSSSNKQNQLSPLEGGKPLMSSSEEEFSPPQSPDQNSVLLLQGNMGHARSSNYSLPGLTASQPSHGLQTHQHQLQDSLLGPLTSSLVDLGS
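Six1/Eya2 binding was read as AlphaScreen signal after compounds were pinned into GST-Six1 plus His-tagged Eya2 (5X stock 250/500 nM) in pH 8.0 Tris/NaCl/TCEP buffer, beads added, then incubated 1 h, 37 C, dark.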
Active calls of the source: *; ? = inconclusive; nt = not tested or not shown; [ ] = dose if it differs, or a comment. Unless noted, the call rests on the fitted dose curve; in most records, active means well fitted curve in the direction sought with a large enough effect; inconclusive means small, poorly fitted or top-dose-only effect, or another doubt; inactive means no such curve, though single readings can be large; an effect the other way counts as inactive or inconclusive. On the % scale 0 is the no-effect control and ±100 the full control effect.

SMILES	RORgamma inh	VP16 counter	PKM2 act	CtBP-E1A blk	Six1-Eya2 blk
O=C(O)COc1ccc(/C=N/NC(=O)COc2nsnc2N2CCOCC2)cc1	4%	-1%	0%	3	2
O=C(Cc1cccc2ccccc12)NCCc1ccccc1	14%[1.91 µM]	-6%	0%	4	10
O=C1CSC(=S)N1/N=C/c1cc(Br)ccc1O	11µM*	?	-54%	nt	nt
CNC(=O)c1ccc2cc(OC)c(OC)cc2c1	nt	nt	nt	4	-7
COc1ccc(-c2nc(=S)[nH][nH]2)cc1OC	-37%	-6%	-2%	nt	0
C[C@H]1CN([C@@H](C)CO)C(=O)CCCn2cc(nn2)CO[C@@H]1CN(C)C(=O)Oc1ccccc1	nt	nt	nt	-3	11
Cc1cccc(C(=O)O/N=C/c2c(N3CCOCC3)n(C)c3ccccc23)c1	1.6µM*	3.5µM*	0%	nt	nt
O=C(COc1cccc(C(F)(F)F)c1)NNC(=O)Cn1c(=O)cnc2ccccc21	nt	nt	nt	16	0
CCCCn1c(=N)n(CC(=O)C(C)(C)C)c2ccccc21	5µM*	?	-2%	-6	-13
Cc1cc(NC(=O)COc2cccc3cccnc23)no1	-14%	29%	0%	nt	nt
COc1ccc(/C=N\NC(=O)c2ccc(F)cc2)cc1COc1ccccc1C(N)=O	7%	8%	4%	-30	-26
Cc1ccc(S(=O)(=O)/N=c2\ccc(Cl)cn2C(F)F)cc1	35%	-23%	25µM*	-9	0
CC1=CC(=O)N(c2ccn(C)n2)C1=O	14µM*	13µM*	-6%	-5	0
CCCCc1ccc(NC(=S)N2CCN(C(=O)OCC)CC2)cc1	1.3µM*	?	1%	-6	-4
CN(C(=O)CSc1nnc(N)s1)C1CCCCC1	4%	-5%	-4%	4	9
Cc1ccc(Cl)cc1N1CCN(C(=O)CCS(=O)(=O)c2ccc3c(c2)NC(=O)CO3)CC1	34%	?	0%[0.46 µM]	-4	-3
COc1cc(OC)cc(C(=O)Nc2cccc(NC(=O)c3cc(OC)cc(OC)c3)n2)c1	nt	nt	nt	4	-6
COc1cc(OC)nc(Nc2nc(C(N)c3ccccc3Cl)cs2)n1 (stereo not drawn)	nt	nt	nt	-30	-29
COc1ccc(OC)c(/C=C/c2ccc3cccc(O)c3n2)c1	2.5µM*	4.5µM*	nt	nt	nt
O=C1C2C(C(=O)N1/N=C/c1ccc([N+](=O)[O-])o1)C1C=CC2C12CC2 (stereo not drawn)	?	20µM*	-3%	-4	-8
Clc1ccc2c(N/N=C/c3cccc(Br)c3)ccnc2c1	-117%	?	-1%	-6	0
CCOc1ccc(S(=O)(=O)N(C)CC(=O)NCc2ccccn2)cc1Cl	1%	-3%	4%	22	7
C[C@H](CO)N1C[C@H](C)[C@@H](CN(C)C(=O)NC2CCCCC2)Oc2ccc(NC(=O)C3CCCCC3)cc2C1=O	nt	nt	nt	-13	6
CC(=O)NNc1nc(-c2ccccc2)c2cc(Br)ccc2n1	-25%	22%	5%	2	1
O=C(Nc1nc2ccccc2n1CCN1CCCCC1)c1ccco1	0%[10 µM]	?	-1%	-15	-27
SMILES	RORgamma inh	VP16 counter	PKM2 act	CtBP-E1A blk	Six1-Eya2 blk
CN(C(=O)CC(NC(=O)c1ccccc1Cl)c1ccccc1)c1ccccc1 (stereo not drawn)	2%	10%	-8%	-5	-2
O=C(O)c1cccc(S(=O)(=O)Nc2cccc(S(=O)(=O)Nc3ccc(Br)cc3)c2)c1	nt	nt	nt	-3	2
Cc1ccc(-c2nc3ccc(Cl)cc3c(=O)n2O)cc1	?	11µM*	nt	-1	1
COC(=O)c1c(NC(=O)CSc2nnc(C)c(=O)[nH]2)sc(C)c1C	18%	-6%[10 µM]	5%	-14	-11
O=C(CC1SC(=Nc2ccccc2)N(CCCO)C1=O)Nc1ccc(Cl)cc1 (stereo not drawn)	0%	4%[0.365 µM]	2%	2	0
Cc1nn(-c2ccccc2)c(N2CCCC2)c1/C=N/NC(=O)c1cc2ccccc2cc1O	3.5µM*	3.5µM*	4%	4	-11
CC(Oc1ccccc1)C(=O)Nc1nc(-c2ccncc2)cs1 (stereo not drawn)	nt	nt	nt	-6	11
CC(C)(CNC(=O)c1ccccc1F)CNC(=O)c1ccccc1F	nt	nt	nt	-1	0
COc1cccc(/C=N/n2c(CO)nc3ccccc32)c1OC	3%	8%	0%	0	-1
O=C(CCn1cnnn1)N1CCCC(Nc2ccc(F)c(F)c2)C1 (stereo not drawn)	-2%	0%	-2%	7	28
Cc1ccc(-n2c(=O)[nH]c3c(C(N)=O)nc(-c4ccc(C)o4)nc32)cc1	?	?	14µM*	-13	-15
COc1cccc(/C=N/NC(=O)c2ccoc2C)c1O	0.063µM*	0.5µM*	-52%	-92*	-74*
O=C(c1ccco1)N1CCN(c2c(-c3ccccc3)c3cc(Cl)ccc3[nH]c2=O)CC1	2µM*	?	6%	8	4
Cc1nnsc1S(=O)c1ccc(Cl)c(Cl)c1 (stereo not drawn)	-39%	-29%	nt	nt	-5
CCOc1ccccc1CN1CCC(n2nccc2NC(=O)C2CCCC2)CC1	-35%	-3%	-1%	-3	0
CC(=O)NC1C(O)O[C@H](C(=O)O)[C@@H](O)[C@@H]1O (stereo partly drawn)	0%	12%	nt	nt	nt
CC1CCc2nc(NC(=O)c3ccco3)sc2C1 (stereo not drawn)	2.5µM*	4µM*	-20%	-1	-3
NS(=O)(=O)c1ccc(CCNc2ccnc3cc(Cl)ccc23)cc1	26%	-26%	-1%	-7	-16
Cn1cnnc1Sc1ccc(/C=C/C(=O)c2ccc(O)cc2)cc1[N+](=O)[O-]	10µM*	?	?	nt	11
c1ccc(-c2nnc(Cn3c4ccccc4c4nc5ccccc5nc43)o2)cc1	nt	nt	nt	9	2
CCCn1c(SC(C(=O)Nc2cc(C)ccc2OC)c2ccccc2)nc2ccccc2c1=O (stereo not drawn)	20µM*	?	-3%	-2	-3
CC1(C)C(Cl)C(=O)C(C(=O)c2ccccc2)C(=O)C1Cl (stereo not drawn)	27%	-3%	-1%	5	14
C/C(=N\NC(=O)c1nnn(-c2nonc2N)c1CN1CCc2ccccc21)c1ccccc1O	2.2µM*	4.5µM*	nt	nt	23
CCCN1CCC(=O)N([C@H](CN=[N+]=[N-])CC(C)C)CC1	1%	5%	0%	-2	4
COc1cc(C(=O)NCc2nnc(SCC(=O)Nc3nccs3)o2)cc(OC)c1OC	-13%	-5%	4%	-78*	-84*
CN(/N=C/c1ccc2c(c1)OCO2)c1ccccc1	-44%	18µM*	-20%	-21	?
CCCCn1c(-c2csc3ccccc23)n[nH]c1=S	7.9µM*	?	-6%	1	1
CCCCc1ccc(-c2ccc(Br)cc2)nc1	-12%	-15%	-5%	81	72

High-throughput results (PubChem BioAssay)
